Shown are actives, neighbours in structure and some others; about 2.9% of the full set was active somewhere.
PLC-beta3 inh: inhibitors of human phospholipase C beta3 | 370,000 tested, 0.18% active | inhibition, % at 12.2 µM | Q01970 | Purified PLC-beta3, fluorogenic substrate, fluorescence; in the data active = inhibition above about 11%;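 also: 0% = median of compound wells on plate and 100% = full blocker control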
ADAM17 inh: ADAM17 inhibition, QFRET primary screen. recombinant ADAM17, EDANS/DABCYL FRET peptide cleavage. 370,000 tested, 0.83% active. AID 720648. inhibition, % at 6.95 µM;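 active = inhibition above the mean of compounds lying between control limits plus 3 SD, set per campaign, cut at about 8.5% in these data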;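 also: 0% = DMSO-only wells as the low control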
proKLK7 act: activates the human kallikrein-7 zymogen; purified proKLK7, EDANS-DABCYL substrate fluorescence; 100% is mature enzyme control, 0% vehicle; activation, % at 7 µM; 370,000 tested, 0.9% active; AID 652039;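 active = activation above the mean of all tested compounds plus 3 SD, computed per campaign excluding outliers beyond control limits, cut at about 13% in these data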
ADAM10 inh: ADAM10 inhibition, QFRET primary screen; inhibition, % at 7 µM; recombinant ADAM10, EDANS/DABCYL FRET peptide cleavage, 3 h; 370,000 tested, 0.62% active; O14672; AID 720582;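 active = inhibition above a per-campaign cutoff equal to the mean of compounds falling between control-based bounds plus 3 SD, cut at about 20% in these data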;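 also: 0% = DMSO wells while the 100% control is not disclosed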
PLCg1 inh: PLC-gamma1 (human) inhibition, primary screen. P19174. purified PLC-gamma1, fluorogenic substrate, fluorescence. inhibition, % at 12.2 µM. 370,000 tested, 0.84% active; in the data active = inhibition above about 9.5%
ADAM10 counter: inhibits human ADAM10 in ADAM17 exosite counter-screen | shares compounds with ADAM17 inh | recombinant ADAM10, EDANS/DABCYL FRET peptide cleavage, 3 h | inhibition, % at 6.95 µM | 2,900 tested, 47% active;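 active = mean inhibition over the triplicate runs exceeds the activity threshold set in the earlier primary screen, cut at about 20% in these data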;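 also: 0% = DMSO wells and 100% = marimastat wells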
ADAM17 confirm: confirmation of inhibitors of human ADAM17. inhibition, % at 6.95 µM. shares compounds with ADAM17 inh. 2,900 tested, 65% active. recombinant ADAM17, EDANS/DABCYL QFRET peptide cleavage;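 active = mean inhibition across replicates above the hit cutoff set in the primary screen, cut at about 8.5% in these data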;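 also: 0% = DMSO wells and 100% = marimastat wells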
Starred values were filed as active, the others as inactive; i = inactive; · = not tested or not shown.

SMILES	PLC-beta3 inh	ADAM17 inh	proKLK7 act	ADAM10 inh	PLCg1 inh	ADAM10 counter	ADAM17 confirm
CC(C)(C)NS(=O)(=O)c1ccc(CCC(=O)NCc2ccc3c(c2)OCO3)cc1	5	9.0*	0	5	5	8	7
CCCCOCCCNC(=O)C[C@@H]1C[C@@]2(C(=O)OC)CC(C)(C)CC=C2N(Cc2ccccc2)C1=O	4	-1	1	1	1	·	·
S=C(NCCc1ccc(Cl)cc1)Nc1ccc(Cl)cc1Cl	6	16*	0	29*	1	34*	19*
CCCCN1CCN(C(=O)Cn2c(=O)c3ccccc3n(CC)c2=O)CC1	5	4	0	-8	3	·	·
COc1cc(/C=C/C(=O)OCC(=O)c2c[nH]c3ccccc23)ccc1OC(F)F	-6	9.4*	0	13	-6	21*	18*
O=C(OC1CCCCC1)c1ccc(NC(=O)c2ccco2)cc1	6	12*	1	19	9	21*	12*
O=C(CSc1nnc(C2COc3ccccc3O2)o1)N1CCN(c2ccccc2)CC1 (stereo not drawn)	-7	1	1	3	5	·	·
CCCCCCCCN1CN2Cc3ccc(C)cc3C2CS1(=O)=O (stereo not drawn)	-8	1	0	5	-5	·	·
O=C(NCCc1c[nH]c2ccccc12)OCc1cn(Cc2cccc(F)c2F)nn1	-2	-6	0	-1	-2	·	·
CCOc1ccc(N(CC(=O)NN=C2CCN(C)CC2)S(C)(=O)=O)cc1	0	8.7*	0	12	3	-3	-1
COc1ccccc1NC(=O)N(C)C[C@@H]1OCc2cnnn2CCCC(=O)N([C@@H](C)CO)C[C@H]1C	9	8.8*	1	-1	8	-5	-2
CC(C)(C)c1ccc(S(=O)(=O)NC(=O)C2(C)CCN2C(=O)Cc2ccccc2Cl)cc1 (stereo not drawn)	0	-3	0	-2	3	·	·
O=C(c1cc(F)c(F)c(F)c1F)N1CCN(C(=O)C2CCCO2)CC1 (stereo not drawn)	9	8.7*	0	-4	9	-8	0
O=C(Nc1ccc(S(=O)(=O)N2CCCCC2)cc1)c1ccc(CN2CCc3ccccc3C2)cc1	1	8.8*	0	16	4	16	9.6*
O=S(=O)(NCCc1csc(-c2ccc(C(F)(F)F)cc2)n1)c1ccc2c(c1)OCCO2	-5	9.3*	-1	-3	-2	8	10*
N=c1c(S(=O)(=O)c2ccc(Br)cc2)cc2c(=O)n3ccccc3nc2n1CCN1CCOCC1	-247	-257	-10	i	-160	·	·
Cc1cccc2sc(NC(=O)CN(C)S(=O)(=O)c3ccc(Br)s3)nc12	3	8.8*	0	18	7	44*	24*
COc1ccccc1NC(=O)c1ccc(NC(=O)COC(=O)CCC2CCCC2)cc1	-3	9.4*	0	13	-4	27*	15*
CCOC(=O)c1cc2c(=O)n3ccccc3nc2n(CCOC)c1=NC(=O)c1c(-c2c(F)cccc2Cl)noc1C	-33	-46	0	-125	-24	·	·
O=C(CSc1nnc(-c2ccccc2F)n1C1CCCCC1)N1CCCC1	6	-1	-1	-5	6	·	·
O=C(Cc1ccc(Cl)cc1)Nc1cccc(S(=O)(=O)N2CCCCC2)c1	-9	2	0	-4	1	·	·
CCOC(=O)c1c(C)nc(C)c(C(=O)OCC)c1-c1ccc(OC)cc1	-1	-1	0	2	3	·	·
CC1(O)N(Cc2ccccc2)C(=O)OC12CCCCC2 (stereo not drawn)	5	9.1*	0	7	6	12	14*
CS(=O)(=O)N1CCc2cc(C(=O)Nc3ccc(Br)cc3)ccc21	-3	9.0*	0	2	9	-11	0
C/C(=N/NC(=O)Cc1cccs1)c1cccc([N+](=O)[O-])c1	-1	-1	0	-2	-5	·	·
